In the library only some 8% were active in any assay of this set; here they are far more common.
SW480 rereplic = induces DNA re-replication in SW480 colon adenocarcinoma cells. Potency, µM (top dose mostly 46.1 µM), for the others: top-dose re-replication activation, most hits filed as activators. SW480 DNA re-replication, Hoechst DNA content imaging, 48 h. hit rate 1.8% among 340,000; also: % of control where 0% means no effect; nearly all actives have a fitted effect of over 55% in size
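Compounds, transferred as 23 nL by pin tool, were incubated with cells for 48 hr; DNA content per nucleus was then quantified by Hoechst staining and fluorescence plate imaging.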
KB-3-1 cytotox = kills parental KB-3-1 adenocarcinoma cells; KB-3-1 viability, CellTiter-Glo ATP luminescence, 72 h; Potency, µM (top dose mostly 46.1 µM), hits mostly cytotoxic; hit rate 1.4% among 400,000; AID 1347075; also: % is scaled to controls: 0 for no effect and ±100 for the full control effect; nearly all actives have a fitted effect of over 60% in size
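Using CellTiter-Glo luminescence, growth of non-resistant KB-3-1 adenocarcinoma cells is assessed 72 h after pin-tool compound addition at 37 °C. Normalized responses across the concentration series yield fitted curves.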
KB-V1 cytotox = KB-V1 MDR subline cytotoxicity; hit rate 3.4% among 400,000; Potency, µM (highest dose often 46.1 µM), usual class: cytotoxic; KB-V1 MDR cells viability, CellTiter-Glo, 72 h; also: % is scaled to controls: 0 for no effect and ±100 for the full control effect; nearly all actives have a fitted effect of over 60% in size
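KB-V1 cells (P-gp-expressing MDR subline of KB-3-1) in phenol-red-free DMEM with 10% FBS were exposed to library compounds over a concentration series for 72 h at 37 degrees C. Viability read by CellTiter-Glo luminescence; concentration-effect curves fitted after normalization.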
HT1080 IDH1KD tx = kills HT-1080 cells with IDH1 knockdown; HT-1080 IDH1 knockdown viability, ATP luminescence, 48 h; Potency, µM (highest dose often 46.1 µM), for inactives: at the top dose activity, negative = toxicity, most hits filed as cytotoxic; hit rate 2% among 360,000;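 also: 0% = DMSO wells and -100% = cell-free medium wells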
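After a 2 h attachment period, IDH1KD HT-1080 cells took pin-transferred compound for 48 h at 37 °C; ATP-based luminescence after 10 min room-temperature reagent incubation reported viability.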
HT1080NT lethal = kills 2HG-producing HT-1080-NT fibrosarcoma cells; Potency, µM (highest dose often 46.1 µM), for the others: top-dose activity, negative = less viability, most hits filed as cytotoxic; hit rate 1.6% among 360,000; AID 686970; HT-1080-NT fibrosarcoma viability, CellTiter-Glo ATP luminescence, 48 h;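 also: NT is the 2HG producing partner of a matched IDH1 knockdown line; 0% = DMSO-treated cells and -100% = media-only wells without cells; nearly all actives have a fitted effect of over 55% in size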
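Toxicity toward the 2HG-producing NT line was scored as %Activity, normalised to DMSO and no-cell wells, from CellTiter-Glo luminescence after 48 hours' treatment.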
MCF10A rerep = DNA re-replication induction in MCF 10a cells | MCF 10A DNA re-replication, Hoechst nuclear intensity, 48 h | Potency, µM (series often up to 46.1 µM), without a hit: top-dose activity, positive = re-replication, usual class: activators | hit rate 2.9% among 350,000; also: % of control where 0% means no effect; nearly all actives have a fitted effect of over 50% in size
* hit, by the source's call; i = inactive; ? = inconclusive; nt = not tested or not shown; [ ] = remark or other dose. Calls follow the shape of the dose curve; as a rule, active = well fitted curve in the direction sought with a large enough effect; inconclusive = small, poorly fitted or top-dose-only effect, or another doubt; inactive = no such curve, though single readings can be large; an effect the other way counts as inactive or inconclusive. Potency is read from the fitted curve at half-maximal effect.

SMILES | SW480 rereplic | KB-3-1 cytotox | KB-V1 cytotox | HT1080 IDH1KD tx | HT1080NT lethal | MCF10A rerep
CS(=O)(=O)N(Cc1ccccc1)c1ccc(C(=O)Nc2cccnc2)cc1 | -1.2% | i | i | 0.0% | -49.7% | -50.3%
Cc1ccc(NC(=O)c2nnn(CC(=O)Nc3ccc4c(c3)OCO4)c2N)cc1C | -25.2% | i | i | -4.4% | 0.9% | -1.8%
CC1CCCN(S(=O)(=O)c2ccc(C(=O)Nc3nnc(-c4ccccn4)o3)cc2)C1 (centres undefined) | 26.3% | ? | ? | -5.7% | -3.4% | 2.3%
CN(C(=O)c1cccc(Nc2ccc(-c3ccc4c(c3)OCCO4)nn2)c1)C1CCCCC1 | 14.5% | ? | ? | 14.6µM* | ? | ?
COc1ccc(NC(=O)C(C)n2nc(C)c3c(C)n(-c4ccccc4)nc3c2=O)cc1Cl (centres undefined) | nt | i | i | nt | nt | nt
N#Cc1c(-c2ccc(Cl)cc2)cc(-c2ccccc2)nc1SCC(=O)O | -4.5% | i | i | -0.1% | -13.3% | 1.1%
CC1CCC(C(=O)c2c(O)c3ccccc3oc2=O)CC1 (centres undefined) | 7.2% | ? | 3.66µM* | -13.7% | -22.7% | 9.3%
O=C(NCc1cccc(Cl)c1)C1Cc2c(-c3cccc(F)c3)ccnc2O1 (centres undefined) | nt | i | ? | ? | ? | nt
Cc1ccccc1C(=O)Nc1nnc2n1CCS2 | nt | i | ? | nt | nt | nt
Cc1cccc(N2CCN(C(=O)c3ccc(Cl)c(S(=O)(=O)NCc4ccco4)c3)CC2)c1C | ? | 13µM* | 13µM* | 16.4µM* | ? | 16.4µM*
Nc1ccccc1SCC(=O)Nc1nc(-c2ccccc2)cs1 | 0.9% | 4.11µM* | ? | ? | -8.1% | ?
COc1ccc2nc(NC3=NC(c4ccccc4)CC(=O)N3)nc(C)c2c1 (centres undefined) | -4.0% | i | i | 18.4µM* | ? | -0.2%
CCOC(=O)c1cc(-c2ccccc2)n(CCC(=O)N2CCN(c3ccc(OC)cc3)CC2)c1C | 4.1% | i | ? | -8.8% | -6.4% | 25.9µM*
COc1cc(C2C(C(C)=O)=C(O)C(=O)N2c2ccc(Br)cn2)ccc1O (centres undefined) | -14.3% | i | i | -5.2% | -1.2% | 3.4%
Cc1ccc(-n2c(=O)c3sc4ccccc4c3n(C)c2=O)cc1F | nt | i | i | nt | nt | nt
COc1ccc(C(=O)N/N=C/c2ccc(OC(=O)c3ccccc3)cc2)cc1 | -8.3% | i | i | 6.3% | -2.8% | -7.3%
CC(C)c1ccc(OCc2ccc(C(=O)N3CCN(c4ccccn4)CC3)cc2)cc1 | 18.0% | ? | ? | ? | ? | 23.1µM*
CC(=O)Nc1ccc(SCC(=O)NNC(=O)CN(C)S(=O)(=O)c2ccc(C)cc2)cc1 | 5.17µM* | i | i | -2.7% | 0.0% | 0.5%
CN1CCN(c2nc(-c3ccccc3)c3cc(Cl)ccc3n2)CC1 | 7.94µM* | ? | ? | -24.1% | ? | 3.98µM*
Cc1cc(C(=O)N/N=C/c2cc(Br)ccc2OC(=O)c2ccccc2Cl)n[nH]1 | 7.31µM* | ? | ? | 20.6µM* | ? | ?
CCN(C(=O)c1cc2c(Cl)nc3ccc(C)cc3c2s1)c1cc(OC)ccc1OC | nt | i | i | nt | nt | nt
CCS(=O)(=O)N1CCC(C(=O)N2CCc3ccccc3C2)CC1 | -3.5% | i | 13µM* | 0.5% | 1.1% | 16.3%
CC1(c2ccccc2)CC(C)(C)N(C(=O)CSc2nnc(N)s2)c2ccccc21 (centres undefined) | ? | i | 16.4µM* | -10.8% | -16.4% | ?
CCCCNc1oc(-c2cccs2)nc1S(=O)(=O)c1ccccc1 | ? | ? | 14.6µM* | ? | 5.1% | ?
Cc1csc2nc(COC(=O)CNC(=O)c3ccc(F)cc3)cc(=O)n12 | nt | i | i | nt | nt | nt
SMILES | SW480 rereplic | KB-3-1 cytotox | KB-V1 cytotox | HT1080 IDH1KD tx | HT1080NT lethal | MCF10A rerep
Oc1[nH]c(N=C2N=c3ccccc3=N2)c2ccccc12 | 16.4µM* | ? | ? | ? | ? | ?
O=C(/C=C/c1cccs1)NNC(=O)c1cccc([N+](=O)[O-])c1 | -4.4% | i | i | -6.6% | -8.9% | 1.8%
CCCn1c(=O)c(C(=O)NNS(=O)(=O)c2ccc(Cl)cc2)c(O)c2ccccc21 | -3.5% | i | ? | 0.9% | 1.7% | 14.6µM*
COc1ccc(NCc2cc3cc4c(cc3n(CC(=O)Nc3ccc(C)c(C)c3)c2=O)OCO4)cc1 | nt | ? | i | nt | nt | nt
O=C(c1cccc(N2C(=O)C3CC=CCC3C2=O)c1)N1CCN(c2ccccc2)CC1 (centres undefined) | -2.5% | i | 23.1µM* | -0.6% | -0.9% | 6.2%
COc1ccc(-c2cc(C(=O)Nc3c(C)nn(Cc4ccc(F)cc4)c3C)no2)cc1OC | nt | i | i | nt | nt | nt
COc1cc(C(=O)Oc2ccccc2/C=N/NC(=O)c2ccc(C)cc2)cc(OC)c1OC | ? | 8.2µM* | i | ? | ? | ?
CN(CC(=O)NC1CCN(Cc2ccccc2)CC1)S(=O)(=O)c1ccc(Br)s1 | -5.7% | 23.1µM* | ? | 2.0% | -0.8% | 13.9%
O=C(Nc1ccc(S(=O)(=O)N2CCCC2)cc1)c1cc(=O)c2ccccc2o1 | -9.6% | i | i | 17.4% | 28.6% | -1.5%
N#C/C(=C\c1c(Cl)cccc1Cl)c1nn(-c2ccccc2)c(-n2cccc2)c1C#N | -7.3% | i | i | -5.3% | ? | 16.4µM*
CCOC(=O)N1CCN(C(=O)c2ccc(N(Cc3ccccc3)S(C)(=O)=O)cc2)CC1 | -2.2% | i | 16.4µM* | 4.3% | -1.6% | -0.1%
Cc1nc(N)c(C#N)c(-c2cccnc2)c1-c1ccccc1 | -5.5% | i | i | -8.1% | -1.2% | 26.1%
O=C(Nc1ccc(F)cc1)C(Sc1nnc2ccccn12)c1ccccc1 (centres undefined) | 7.4% | i | 5.8µM* | 1.0% | 7.6% | -67.7%
COc1ccc(OC)c(C(C(=O)NCc2ccco2)N(C(=O)Cn2nnc3ccccc32)C2CC2)c1 (centres undefined) | -2.0% | i | 6.51µM* | 3.0% | -6.5% | -4.7%
Cc1ccc2[nH]c(=O)c(CN(Cc3ccccc3)Cc3nnnn3C3CCCC3)cc2c1 | -2.9% | i | 23.1µM* | -3.6% | 5.4% | 0.6%
COC(=O)C1CCN(C(=O)c2ccc(Cl)c(S(=O)(=O)NCc3cccnc3)c2)CC1 | -1.5% | i | i | 1.9% | 3.3% | 1.4%
CC(=O)c1cccc(Nc2c3c(nc4nc(-c5cccs5)nn24)CCCC3)c1 | nt | i | i | nt | nt | nt
O=C1/C(=C\c2ccccc2)CN(C(=O)CCN2CCCCC2)C/C1=C/c1ccccc1 | ? | ? | ? | 2.91µM* | ? | ?
CCCCN(CC)Cc1ccc(CNC(=O)Nc2ccccc2)o1 | -2.3% | i | i | 14.1µM* | 1.1% | -8.8%
